Laboratory results: PubChem BioAssay AID1159580 (chemical genetic matrix, 2015)
Screen size: about 5,500 compounds; about 2,000 (36%) were called active. About 18% were inconclusive and are not listed. This is one part of the list. A number with no mark means an inactive call. Rule as the data show it: active = normalized growth mostly below about 0.91 (no sharp cut-off); inconclusive = no clear call, values can overlap the other calls; inactive = mostly above about 0.92.

Test: chemical genetic growth profiling, strain panel (AID 1159580);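 also: tested at 20 µM; growth read once vehicle control cultures reached saturation at 30 °C; 1 = growth at the plate median or of vehicle wells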
Conditions: S. cerevisiae deletion strains, growth OD

Compound: N#Cc1nccnc1Sc1ccc(Cl)cc1
- normalized growth (locus YAL013W, strain DEP1, stronger effect = lower value): 0.946
- normalized growth (locus YBR229C, strain ROT2, stronger effect = lower value): 0.936
- normalized growth (locus YDL101C, strain DUN1, stronger effect = lower value): 0.948
- normalized growth (locus YDR150W, strain NUM1, stronger effect = lower value): 1.03
- normalized growth (locus YEL061C, strain CIN8, stronger effect = lower value): 0.914
- normalized growth (locus YGR078C, strain PAC10, stronger effect = lower value): 0.962
- normalized growth (locus YHR030C, strain SLT2, stronger effect = lower value): 0.537 (active)
- normalized growth (locus YHR087W, strain rtc3, stronger effect = lower value): 0.978
- normalized growth (locus YJL187C, strain SWE1, stronger effect = lower value): 0.949
- normalized growth (locus YJR043C, strain POL32, stronger effect = lower value): 0.993
- normalized growth (locus YJR075W, strain HOC1, stronger effect = lower value): 0.986
- normalized growth (locus YKL190W, strain CNB1, stronger effect = lower value): 0.932
- normalized growth (locus YLR039C, strain RIC1, stronger effect = lower value): 0.698 (active)
- normalized growth (locus YLR058C, strain SHM2 (second series), stronger effect = lower value): 0.929 (active)
- normalized growth (locus YLR085C, strain ARP6, stronger effect = lower value): 0.686 (active)
- normalized growth (locus YLR262C, strain YPT6, stronger effect = lower value): 0.729 (active)
- normalized growth (locus YML094W, strain GIM5, stronger effect = lower value): 0.905
- normalized growth (locus YMR219W, strain ESC1, stronger effect = lower value): 0.93 (active)
- normalized growth (locus YMR263W, strain SAP30, stronger effect = lower value): 0.963
- normalized growth (locus YNL128W, strain TEP1, stronger effect = lower value): 0.945
- normalized growth (locus YNL153C, strain GIM3, stronger effect = lower value): 0.988
- normalized growth (locus YNL298W, strain CLA4 (second series), stronger effect = lower value): 0.868
- normalized growth (locus YNL322C, strain KRE1, stronger effect = lower value): 0.925 (active)
- normalized growth (locus YNR030W, strain Alg12, stronger effect = lower value): 0.927
- normalized growth (locus YPL055C, strain LGE1, stronger effect = lower value): 1.01
- normalized growth (locus YPL241C, strain CIN2, stronger effect = lower value): 0.941
- normalized growth (locus YPR135W, strain CTF4, stronger effect = lower value): 0.556 (active)
